This is an account of results in PubChem BioAssay.

Each structure is given as a SMILES string. Unmarked numbers belong to inactive results. For some of these results: Results with a measured potency or affinity are listed apart. Calls of active or inactive are those of the source. Unless noted, how the calls were made is not given here.

The nature of assay [1]: antimalarial activity against Dd2 strain (AID 2302;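 active means growth inhibition above 50% at the single 2 µM test dose, taken to imply half-maximal potency below 2 µM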;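 further: 0% = DMSO untreated growth and 100% = chloroquine plus artemisinin killed control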). Conditions: P. falciparum Dd2 in RBCs, LDH growth readout, 72 h; at 2 µM; hits give high values.
The nature of assay [2]: HepG2 cytotoxicity, primary screen, cytotoxicity control for P. falciparum antimalarial project, cell-based, ATP luminescence (AID 2303;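 active means inhibition above 50%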;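 further: 0% = DMSO wells and 100% = digitonin-killed cells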). Conditions: HepG2 viability, 24-48 h, at 10 µM, hits give high values.
For assay [3], the target named is L-lactate dehydrogenase (Plasmodium falciparum (isolate CDC / Honduras)) (UniProt Q27743). The experiment in a line: PfLDH activity inhibition – cell lysate, 3D7 strain, counter-screen for P. falciparum growth inhibition project (AID 2304).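 Further: 0% = vehicle and 100% = reference inhibitor.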 Conditions: P. falciparum 3D7 crude extract, LDH APAD/NBT absorbance; at 2 µM; hits give high values. Background: Counterscreens check selectivity or assay interference.
Chain of L-lactate dehydrogenase (Plasmodium falciparum (isolate CDC / Honduras)) (Q27743 whole entry, looked up): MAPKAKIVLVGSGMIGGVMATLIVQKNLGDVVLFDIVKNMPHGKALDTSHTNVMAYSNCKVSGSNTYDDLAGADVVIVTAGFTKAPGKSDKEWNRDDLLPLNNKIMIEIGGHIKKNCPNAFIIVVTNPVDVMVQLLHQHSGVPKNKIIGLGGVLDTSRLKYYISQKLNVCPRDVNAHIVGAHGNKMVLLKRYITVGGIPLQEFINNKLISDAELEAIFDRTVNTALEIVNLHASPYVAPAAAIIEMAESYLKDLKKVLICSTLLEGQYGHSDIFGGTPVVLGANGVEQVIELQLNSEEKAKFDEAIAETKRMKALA

Assay [4] in a line: inhibition of 3D7 malaria parasite growth – strain 3D7 (AID 2306).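 Further: 0% = DMSO wells and 100% = chloroquine plus artemisinin control wells.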 Conditions: P. falciparum 3D7 erythrocytic growth, LDH absorbance, 72 h; at 2 µM; hits give high values.
Assay [5] concerns the target Calcium-dependent protein kinase 1 (Plasmodium falciparum (isolate 3D7)) (UniProt P62344). The assay can be described thus: PfCDPK1 kinase inhibitors, biochemical, TCAMS library (AID 1159585; cut-off not given, nearly all actives have IC50 up to about 0.98 µM;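 further: inhibitors leave more ATP so luminescence rises with inhibition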). The settings on record: recombinant PfCDPK1, Kinase-Glo ATP depletion luminescence. For orientation: In Kinase-Glo more light means more ATP remaining.
In assay [6] the target is Plasmodium falciparum protein kinase 6 (PK6, PF3D7_1337100) (UniProt Q8IDW1). The assay can be described thus: PfPK6 kinase inhibitors, biochemical, TCAMS library (AID 1159586). Conditions: recombinant PfPK6, Kinase-Glo ATP depletion luminescence.
Chain of Plasmodium falciparum protein kinase 6 (PK6, PF3D7_1337100) (Q8IDW1 1-305): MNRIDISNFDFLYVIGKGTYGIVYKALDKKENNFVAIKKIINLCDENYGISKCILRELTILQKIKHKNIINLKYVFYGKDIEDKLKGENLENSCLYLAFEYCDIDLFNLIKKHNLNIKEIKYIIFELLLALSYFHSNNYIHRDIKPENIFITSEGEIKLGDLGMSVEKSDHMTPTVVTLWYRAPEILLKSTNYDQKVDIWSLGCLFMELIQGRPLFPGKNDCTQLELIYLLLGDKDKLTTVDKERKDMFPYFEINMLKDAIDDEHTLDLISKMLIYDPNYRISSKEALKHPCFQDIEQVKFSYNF
Assay [7] has as its target Protein kinase 7 (PK7), Plasmodium falciparum 3D7 (PF3D7_0213400) (UniProt Q7YTF7). The assay can be described thus: inhibition of Plasmodium PK7 catalytic activity – biochemical, TCAMS antimalarial set, Kinase-Glo luminescence (AID 1159587). Conditions: recombinant PfPK7, Kinase-Glo ATP depletion luminescence.
Assay [8] deals with Calcium-dependent protein kinase 4 (Plasmodium falciparum (isolate 3D7)) (UniProt Q8IBS5). The assay can be described thus: PfCDPK4 kinase inhibitors, biochemical, TCAMS library (AID 1159588; cut-off not given, nearly all actives have IC50 up to about 0.91 µM). The settings on record: recombinant PfCDPK4, Kinase-Glo ATP depletion luminescence.
Chain of Calcium-dependent protein kinase 4 (Plasmodium falciparum (isolate 3D7)) (Q8IBS5 whole entry, looked up): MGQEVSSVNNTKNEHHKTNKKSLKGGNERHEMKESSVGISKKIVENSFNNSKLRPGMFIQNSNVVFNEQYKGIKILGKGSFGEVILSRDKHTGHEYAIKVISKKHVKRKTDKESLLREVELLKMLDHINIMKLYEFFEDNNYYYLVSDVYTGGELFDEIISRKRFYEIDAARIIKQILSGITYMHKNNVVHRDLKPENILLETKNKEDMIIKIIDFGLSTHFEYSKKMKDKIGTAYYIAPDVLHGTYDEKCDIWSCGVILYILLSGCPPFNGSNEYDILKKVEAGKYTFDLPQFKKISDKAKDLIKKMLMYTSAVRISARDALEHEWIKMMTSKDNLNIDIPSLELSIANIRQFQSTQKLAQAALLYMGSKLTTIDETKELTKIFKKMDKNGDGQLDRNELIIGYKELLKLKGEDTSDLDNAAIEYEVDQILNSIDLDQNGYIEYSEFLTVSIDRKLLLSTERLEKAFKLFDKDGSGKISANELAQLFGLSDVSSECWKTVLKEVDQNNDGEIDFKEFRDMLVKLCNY

Chain of Calcium-dependent protein kinase 1 (Plasmodium falciparum (isolate 3D7)) (P62344 whole entry, looked up): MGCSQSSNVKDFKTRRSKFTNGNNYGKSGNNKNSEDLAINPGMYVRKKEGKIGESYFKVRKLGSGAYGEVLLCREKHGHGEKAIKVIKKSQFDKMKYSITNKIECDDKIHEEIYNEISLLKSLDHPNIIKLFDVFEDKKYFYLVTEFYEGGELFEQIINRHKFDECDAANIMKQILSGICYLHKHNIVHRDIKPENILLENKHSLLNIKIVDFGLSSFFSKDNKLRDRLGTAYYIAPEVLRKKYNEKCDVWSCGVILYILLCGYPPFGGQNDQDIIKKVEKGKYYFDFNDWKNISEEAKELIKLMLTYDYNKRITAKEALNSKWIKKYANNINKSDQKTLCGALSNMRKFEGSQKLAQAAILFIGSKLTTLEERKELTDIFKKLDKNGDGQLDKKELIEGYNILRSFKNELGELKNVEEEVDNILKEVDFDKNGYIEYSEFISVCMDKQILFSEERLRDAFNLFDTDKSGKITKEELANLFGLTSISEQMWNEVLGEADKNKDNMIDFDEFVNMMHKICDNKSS
Chain of Protein kinase 7 (PK7), Plasmodium falciparum 3D7 (PF3D7_0213400) (Q7YTF7 1-343): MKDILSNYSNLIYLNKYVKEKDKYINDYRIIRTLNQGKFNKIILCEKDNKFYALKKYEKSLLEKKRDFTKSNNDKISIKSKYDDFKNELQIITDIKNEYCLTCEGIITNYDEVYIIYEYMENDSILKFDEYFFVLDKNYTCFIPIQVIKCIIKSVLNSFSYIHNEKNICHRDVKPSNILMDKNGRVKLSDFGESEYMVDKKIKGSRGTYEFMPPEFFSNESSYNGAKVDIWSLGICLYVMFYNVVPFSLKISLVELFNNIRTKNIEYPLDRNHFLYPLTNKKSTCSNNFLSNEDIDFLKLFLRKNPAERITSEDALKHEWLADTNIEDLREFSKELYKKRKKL

In general, inhibition refers to the change of the read-out against control, counted positive when it falls. `CN1CCN(c2ccnc3ccc(NC(=O)Nc4ccccc4Br)cc23)CC1`: the growth inhibition was 95% (active) in assay [1] and 100% (active) in assay [4]. Further, the inhibition was 4% in assay [2] and -3% in assay [3]. Also, the result in assay [5], in assay [6], in assay [7] and in assay [8] was inactive.

For the molecule `O=C(Nc1cccc(CN2CCCN(CC3CCCCC3)CC2)c1)c1ccc(Cl)c(Cl)c1`, the growth inhibition was 15% in assay [1] and 91% (active) in assay [4]. Moreover, the inhibition in assay [2] was 39%; in assay [3] it was 7%. In addition, the outcome in assay [5], in assay [6], in assay [7] and in assay [8] was inactive.

Regarding `O=c1cc(NCCCNC2CCCc3c2ccc2ccccc32)[nH]c2ccccc12` (stereo not given), the growth inhibition in assay [1] is 30%; in assay [4], 94% (active). In addition, the inhibition is -1% in assay [2] and -2% in assay [3]. The outcome in assay [5], in assay [6], in assay [7] and in assay [8] was inactive.

Take `Oc1cccc(-c2nc(-c3ccccc3)c(-c3ccc(Oc4ccc(-c5[nH]c(-c6cccc(O)c6)nc5-c5ccccc5)cc4)cc3)[nH]2)c1`: the growth inhibition in assay [1] was 96% (active); in assay [4] it was 91% (active). Besides, the inhibition was 6% in assay [2] and 0% in assay [3]. Further, the result in assay [5], in assay [6], in assay [7] and in assay [8] was inactive.

Turning to `O=C(NCC1CCN(Cc2cccc(C(F)(F)F)c2)C1)c1cc(-c2cccc(Cl)c2)cs1` (stereo not given), the results for the growth inhibition in assay [1] and in assay [4] were 14% and 93% (active), respectively. The inhibition was 15% in assay [2] and -5% in assay [3]. Moreover, the outcome in assay [5], in assay [6], in assay [7] and in assay [8] was inactive.

As to `CCCCN1CCCN(Cc2cccc(NC(=O)c3ccc(-c4ccccc4)cc3)c2)CC1`, the growth inhibition in assay [1] was 8%; in assay [4], 92% (active). The inhibition in assay [2] was 19%; in assay [3], 5%. In addition, the result in assay [5], in assay [6], in assay [7] and in assay [8] was inactive.

Turning to `C[C@@H]1CC[C@H](NC(=O)[C@H](CC2CCCC2)NC(=O)N2CCNCC2)C(=O)CN1S(=O)(=O)c1ccccn1`, the growth inhibition in assay [1] was 19%; in assay [4] it was 84% (active). Also, the figures for the inhibition in assay [2] and in assay [3] were 5% and -2%, respectively. The outcome in assay [5], in assay [6], in assay [7] and in assay [8] was inactive.

As for `O=C(/C=C/c1ccc(Cl)c(Cl)c1)N1CCC(CN2CCC(c3c[nH]c4cnccc34)CC2)CC1`, the growth inhibition in assay [1] was 100% (active); in assay [4], 102% (active). Further, the inhibition in assay [2] is 39%; in assay [3], 7%. Further, the result in assay [5], in assay [6], in assay [7] and in assay [8] was inactive.

With `COc1c(C2CCN(CCCCNC(=O)c3ccc(NC(=O)c4ccc(C#N)cc4)cc3)CC2)ccc2c1CCCC2`, the growth inhibition in assay [1] was 100% (active); in assay [4], 97% (active). The inhibition is 81% (active) in assay [2] and 1% in assay [3]. Moreover, the result in assay [5], in assay [6], in assay [7] and in assay [8] was inactive.

As to `CCc1cccc(NC(=O)/C=C/c2ccc3c(c2)CN(C)CC3)c1`, the growth inhibition in assay [1] is 91% (active); in assay [4] it was 94% (active). Besides, the inhibition in assay [2] is 8%; in assay [3] it was -1%. Besides, the outcome in assay [5], in assay [6], in assay [7] and in assay [8] was inactive.

For `FC(F)(F)c1cccc(CCNc2nccc(NCc3ccc(Cl)cc3Cl)n2)c1`, the growth inhibition in assay [1] is 59% (active); in assay [4], 97% (active). The inhibition in assay [2] is 8%; in assay [3], 1%. The result in assay [5], in assay [6], in assay [7] and in assay [8] was inactive.

Take `CCc1ccccc1N1CCN(CCCC(=O)c2ccc(NC(=O)c3cc(Cl)cc(Cl)c3)cc2)CC1`: the growth inhibition in assay [1] was 46%; in assay [4], 99% (active). The inhibition was 16% in assay [2] and 1% in assay [3]. Also, the result in assay [5], in assay [6], in assay [7] and in assay [8] was inactive.

`CCN(CC)CCN(Cc1ccc(-c2ccc(C(F)(F)F)cc2)cc1)C(=O)Cn1c(CCc2cc(F)c(F)c(F)c2)nc(=O)c2ccccc21`: the growth inhibition in assay [1] was 70% (active); in assay [4], 101% (active). For the same molecule, the values for the inhibition in assay [2] and in assay [3] were 31% and -4%, respectively. Moreover, the outcome in assay [5], in assay [6], in assay [7] and in assay [8] was inactive.

Turning to `O=C(/C=C/c1ccc([N+](=O)[O-])cc1)N1CCC(NS(=O)(=O)c2cccc(C(F)(F)F)c2)CC1`, the figures for the growth inhibition in assay [1] and in assay [4] were 8% and 94% (active), respectively. In addition, the inhibition was -2% in assay [2] and -1% in assay [3]. The outcome in assay [5], in assay [6], in assay [7] and in assay [8] was inactive.

For the molecule `CS(=O)(=O)Cc1ccc(Nc2nccc(NC3CCN(c4nccc(C(F)(F)F)n4)CC3)n2)cc1`, the growth inhibition was 23% in assay [1] and 88% (active) in assay [4]. The figures for the inhibition in assay [2] and in assay [3] were 34% and -3%, respectively. For the same molecule, the result in assay [5], in assay [6], in assay [7] and in assay [8] was inactive.

Regarding `Cc1nc2ccc3ccc(CNc4ccc5c(c4)CN([C@H](CCC(=O)O)C(=O)O)C5=O)cc3c2c(=O)[nH]1`, the growth inhibition is 90% (active) in assay [1] and 87% (active) in assay [4]. The inhibition in assay [2] is 38%; in assay [3] it was 2%. For the same molecule, the outcome in assay [5], in assay [6], in assay [7] and in assay [8] was inactive.

In the case of `COC(=O)C(=C(C)C)N1C(=O)[C@@H](NC(=O)OCc2ccccc2)[C@H]1SS[C@@H]1[C@H](NC(=O)OCc2ccccc2)C(=O)N1C(C(=O)OC)=C(C)C`, the growth inhibition in assay [1] was 96% (active); in assay [4], 97% (active). Besides, the inhibition in assay [2] is 18%; in assay [3] it was -5%. Besides, the outcome in assay [5], in assay [6], in assay [7] and in assay [8] was inactive.

As to `O=C(NCC1CC1)C1Cc2c([nH]c3ccc(Br)cc23)C2(CCN(CCc3ccccc3)CC2)N1` (stereo not given), the growth inhibition in assay [1] is 25%; in assay [4], 88% (active). Further, the results for the inhibition in assay [2] and in assay [3] were 14% and 1%, respectively. Besides, the outcome in assay [5], in assay [6], in assay [7] and in assay [8] was inactive.

Regarding `c1ccc2ncc(CNCCCCCCCCNCc3cnc4ccccc4c3)cc2c1`, the growth inhibition in assay [1] is 4%; in assay [4], 88% (active). Also, the inhibition in assay [2] is 8%; in assay [3] it was -3%. Also, the outcome in assay [5], in assay [6], in assay [7] and in assay [8] was inactive.

Take `Cc1cccc2[nH]c(-c3ccc(-c4cccc(CNCCc5ccncc5)c4)cc3)nc12`: the growth inhibition in assay [1] is 95% (active); in assay [4] it was 101% (active). Also, the inhibition was 28% in assay [2] and 2% in assay [3]. Besides, the result in assay [5], in assay [6], in assay [7] and in assay [8] was inactive.
